VDR inh = Inhibitors of the vitamin D receptor (VDR): qHTS; Vitamin D3 receptor (Homo sapiens), P11473; VDR-SRC2-3 peptide fluorescence polarization, 2 h; Potency, µM, for the others: max response, negative = inhibition, usual class: inhibitors; 400,000 tested, 0.93% active; AID 504847, 2011; further: potency means the concentration at half of the fitted maximal effect; on the % scale 0 is the no-effect control and ±100 the full control effect
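FP read-out; VDR + SRC2-3 coactivator peptide; 23 nl compound by pintool; 2 h RT incubation; reagents held at 4 deg C, protected from light.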
FEN1 inh = qHTS Assay for the Inhibitors of Human Flap endonuclease 1 (FEN1). P39748. Recombinant FEN1 flap cleavage, fluorescence, 15 min. Potency, µM (titrated, usually from 114 µM), for inactives: at the highest dose activity change, negative = inhibition, actives largely listed as inhibitors. 390,000 tested, 0.35% active. AID 588795, 2011; further: potency means the concentration at half of the fitted maximal effect; on the % scale 0 is the no-effect control and ±100 the full control effect; nearly all actives have a fitted effect of over 65% in size
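FEN1 at 10 nM, compound pretreatment for 15 min (room temperature), 50 nM final substrate to initiate; endpoint reads at 0 and 15 min; DMSO-only plates used as vehicle background.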
TCR activator = Activators of T cell receptors: qHTS campaign; 330,000 tested, under 10 active; primary human leukocytes, anti-CD3, IL-2 HTRF, 48 h; Potency, µM (top dose mostly 9.22 µM), inactives show top-dose activation of IL-2 secretion, most hits filed as activators; AID 504894, 2011; further: % of control where 0% means no effect
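48 hr co-incubation of compounds, a-CD3 beads and primary human leukocytes; IL-2 quantified homogeneously by HTRF with anti-IL-2 K and d2 conjugates.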
PI5P4Ka inh = qHTS for Inhibitors of phosphatidylinositol 5-phosphate 4-kinase (PI5P4K); Phosphatidylinositol 5-phosphate 4-kinase type-2 alpha (Homo sapiens), P48426; PI5P4Kalpha enzyme, ADP-Glo luminescence, 60 min; stronger effect = lower value; max response, %; 330,000 tested, 1.2% active; active means max response of -50% or lower; inconclusive means between -30% and -50%; inactive means -30% or higher; further: value at the top dose of about 77 µM; on the % scale 0 is the no-effect control and ±100 the full control effect
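qHTS, 1536-well: enzyme/substrate mix, compound by pin tool, 5 microM ATP final; RT 60 min; ADP-Glo reagents 1 (45 min) then 2 (30 min); luminescence.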
PLK1 PBD block = qHTS for Inhibitors of PLK1-PDB (polo-like kinase 1 - polo-box domain): Primary Screen; Potency, µM, without a hit: max response, negative = inhibition, actives largely listed as inhibitors; Plk1 PBD binding of FITC phosphopeptide, fluorescence polarization; Serine/threonine-protein kinase PLK1 (Homo sapiens), P53350; 360,000 tested, 2.8% active; further: potency means the concentration at half of the fitted maximal effect; series mostly up to about 57 µM; on the % scale 0 is the no-effect control and ±100 the full control effect; nearly all actives have a fitted effect of over 65% in size
Target sequence (P53350 whole entry, looked up, the tested form may be a part): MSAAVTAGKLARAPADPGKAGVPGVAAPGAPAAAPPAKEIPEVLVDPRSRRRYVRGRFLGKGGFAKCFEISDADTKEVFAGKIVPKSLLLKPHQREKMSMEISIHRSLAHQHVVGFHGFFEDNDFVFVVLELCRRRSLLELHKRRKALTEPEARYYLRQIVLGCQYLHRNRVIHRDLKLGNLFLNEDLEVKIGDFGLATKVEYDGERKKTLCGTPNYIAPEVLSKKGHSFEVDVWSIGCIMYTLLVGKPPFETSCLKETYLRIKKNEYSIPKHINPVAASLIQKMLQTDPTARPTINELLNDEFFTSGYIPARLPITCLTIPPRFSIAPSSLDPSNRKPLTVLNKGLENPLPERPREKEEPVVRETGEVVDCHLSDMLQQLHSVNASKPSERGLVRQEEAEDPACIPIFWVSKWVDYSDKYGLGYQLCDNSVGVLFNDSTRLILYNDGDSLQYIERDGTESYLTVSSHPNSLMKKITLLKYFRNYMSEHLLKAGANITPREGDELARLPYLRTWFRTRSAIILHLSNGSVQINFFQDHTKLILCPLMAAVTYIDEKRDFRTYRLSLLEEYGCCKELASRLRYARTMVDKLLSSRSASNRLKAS
WRN helicase inh = qHTS for Inhibitors of WRN Helicase. AID 651768, 2012. Potency, µM (doses to about 114 µM), without a hit: at the top dose activity change, negative = inhibition, usual class: inhibitors. Bifunctional 3'-5' exonuclease/ATP-dependent helicase WRN (Homo sapiens), Q14191. WRN helicase unwinding, fluorescent forked duplex, kinetic. 360,000 tested, 0.46% active; further: potency means the concentration at half of the fitted maximal effect; on the % scale 0 is the no-effect control and ±100 the full control effect; nearly all actives have a fitted effect of over 55% in size
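WRN at 20 nM final was preincubated with compound for 15 min at room temperature; reaction started with 100 nM forked duplex oligonucleotide carrying fluorophore and quencher plus 2 mM ATP (final). Unwinding followed kinetically by red fluorescence (ex 525/em 598 nm).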
An asterisk follows results filed as active; [ ] = remark or other dose. Shown are actives, neighbours in structure and some others; about 3.7% of the full set was active somewhere. Unless noted, the call rests on the fitted dose curve; in most records, active means well fitted curve in the direction sought with a large enough effect; inconclusive means small, poorly fitted or top-dose-only effect, or another doubt; inactive means no such curve, though single readings can be large; an effect the other way counts as inactive or inconclusive.

`CCN(C(=O)CSc1nc2ccccc2c(=O)n1-c1cccc(C)c1)C1CCS(=O)(=O)C1` (configuration not stated) gave VDR inh -13.8%, FEN1 inh 7.1%, TCR activator 2.9%, PI5P4Ka inh inconclusive, PLK1 PBD block 26.7µM* and WRN helicase inh 9.2%.
CN(C)c1ccc(-c2cc(Nc3ccc(F)cc3)ncn2)cc1 was read as VDR inh 44.7µM*.
Screening COc1ccc2c(c1)C(=O)[C@H](OC(=O)N[C@H]1CCCc3ccccc31)[C@@H](c1ccc(OC)c(Br)c1)O2 returned VDR inh 6.3%.
Screening COc1cc(C(=O)Oc2ccc(Br)cc2C(=S)N2CCOCC2)cc(OC)c1OC returned VDR inh inconclusive, FEN1 inh -11.8%, TCR activator 1.9%, PI5P4Ka inh -26.7, PLK1 PBD block 16.8µM* and WRN helicase inh 6.4%.
For C=C(C)Cn1c(=O)c2c(nc3n2CCN3c2ccc(F)cc2)n(C)c1=O the results were VDR inh 2.3% and FEN1 inh 2.9%.
Cc1ccccc1S(=O)(=O)N1C(c2ccc(Cl)c(Cl)c2)CC=C(C(=O)O)C1c1cccc(Br)c1 (configuration not stated) was read as PI5P4Ka inh inconclusive, PLK1 PBD block 23.8µM* and WRN helicase inh -28.4%.
Screening Nc1ccccc1N=Nc1ccccc1N returned VDR inh -18.9%, FEN1 inh -0.6%, TCR activator -5.8%, PI5P4Ka inh 3.0, PLK1 PBD block -8.0% and WRN helicase inh -13.1%.
`CSc1ncc(C(=O)NCc2ccc(C)cc2)c(-c2ccccc2)n1` gave VDR inh 10.8% and FEN1 inh 4.6%.
`COc1ccc2nc(N3CCCCC3)c(C#N)cc2c1` gave VDR inh 15.7%, FEN1 inh -19.5%, TCR activator 14.9%, PI5P4Ka inh 5.2, PLK1 PBD block -26.9% and WRN helicase inh -19.6%.
Cc1cc(=S)[nH]c2ccccc12 was read as VDR inh 3.7%, FEN1 inh -8.6%, TCR activator -1.2%, PI5P4Ka inh 2.2, PLK1 PBD block inconclusive and WRN helicase inh -21.7%.
For COCCC(=O)N1CCC(n2nccc2NC(=O)c2ccccc2C)CC1 the results were VDR inh inconclusive, FEN1 inh -11.5%, TCR activator 2.6%, PI5P4Ka inh -12.2, PLK1 PBD block 21.2µM* and WRN helicase inh 1.7%.
`COc1ccccc1C(=O)Nc1nc2ccccc2[nH]1` gave VDR inh inconclusive, FEN1 inh -0.7%, TCR activator 0.2%, PI5P4Ka inh inconclusive, PLK1 PBD block 21.2µM* and WRN helicase inh 7.6%.
`CCCC(=O)N(c1ccc2oc(=O)sc2c1)S(=O)(=O)c1ccccc1` gave VDR inh inconclusive, FEN1 inh -0.2%, TCR activator 5.3%, PI5P4Ka inh 0.4, PLK1 PBD block -17.6% and WRN helicase inh -34.2%.
For Cc1ccc([N+](=O)[O-])cc1NC(=O)C(C)NS(=O)(=O)c1ccc(F)cc1 (configuration not stated) the results were VDR inh -5.5%, FEN1 inh 1.1%, TCR activator 1.7%, PI5P4Ka inh -2.6, PLK1 PBD block 23.8µM* and WRN helicase inh 4.7%[57.1 µM].
CCOc1ccc(N(CC)C(=O)c2nn(-c3ccc(OC)cc3)c(=O)c3c2c2ccccc2n3C)cc1 was read as VDR inh -7.2%, FEN1 inh 16.0%, TCR activator -3.9%, PI5P4Ka inh 1.4, PLK1 PBD block 26.7µM* and WRN helicase inh 2.1%.
CCCOc1cccc(C2c3c(oc4ccccc4c3=O)C(=O)N2c2nncs2)c1 (configuration not stated) was read as VDR inh -20.9% and FEN1 inh 1.7%.
CCOC(=O)c1ccc(NC(=O)COCc2cc(-c3ccc4c(c3)OCO4)on2)cc1 was read as VDR inh -0.5% and FEN1 inh 17.0%.
For Cc1cc(O)c(C(=O)/C=C/c2ccccc2O)c(=O)o1 the results were VDR inh inconclusive, FEN1 inh -5.8%, TCR activator -2.5%, PI5P4Ka inh -5.8, PLK1 PBD block 21.2µM* and WRN helicase inh -8.5%.
Screening CCOC(=O)C(CC)Sc1ncnc2sc3c(c12)CCCC3 (configuration not stated) returned VDR inh -10.7% and FEN1 inh -18.1%.
Screening CN(C)/[N+]([O-])=N/Oc1ccc([N+](=O)[O-])cc1[N+](=O)[O-] returned FEN1 inh -3.2%.
Screening Cc1onc(-c2ccccc2)c1C(=O)Nc1ccc(S(=O)(=O)Nc2nccs2)cc1 returned VDR inh 13.6%, FEN1 inh -4.7%, TCR activator -6.3%, PI5P4Ka inh 1.8, PLK1 PBD block 2.0% and WRN helicase inh -2.9%.
For CCCOc1ccc(N2CC(C(=O)Nc3cccc(Cl)c3Cl)CC2=O)cc1 (configuration not stated) the results were VDR inh -18.6% and FEN1 inh -1.2%.
Screening COc1cc([N+](=O)[O-])cc(/C=N/NC(=O)Cn2nccc2C)c1O returned VDR inh inconclusive, FEN1 inh 13.4%, TCR activator -5.7%, PI5P4Ka inh inconclusive, PLK1 PBD block 26.7µM* and WRN helicase inh 5.5%.
Cc1cc2c(n1-c1ccc(C(=O)NCC(C)c3ccccc3)cc1)CCCC2 (configuration not stated) was read as VDR inh 16.1% and FEN1 inh 13.1%.
Screening CC(C)c1nc2ccc(C(=O)Nc3ccccc3F)cc2o1 returned VDR inh 7.5% and FEN1 inh -2.2%.
For C=CC(C1=CC(=O)C(OC)=CC1=O)c1ccccc1 (configuration not stated) the results were VDR inh 8.91µM*.
Screening Cc1c(C#N)c(O)[nH]c(=O)c1N=Nc1ccc(S(N)(=O)=O)cc1 returned VDR inh 3.3%, FEN1 inh -26.2%, TCR activator -8.1%, PI5P4Ka inh -76.3*, PLK1 PBD block -16.6% and WRN helicase inh inconclusive.
For Cc1cc(O)c(/C=N/Nc2ccccc2)c(=O)o1 the results were VDR inh -9.1%, FEN1 inh -1.8%, TCR activator -2.7%, PI5P4Ka inh -9.1, PLK1 PBD block -4.9% and WRN helicase inh -7.2%.

Screening results from PubChem BioAssay.
